# Measured values: PubChem BioAssay AID1851 (National Center for Advancing Translational Sciences (NCATS), 2009)
# Values joined by “and” are separate entries in the source; they are usually repeats but may differ in a detail not shown here. Equal values may be shown once. Screen size: about 16,000 compounds; about 5,700 (36%) were called active. Inconclusive results (about 24%) are left out. The call rests on the fitted dose curve; in most records, active means well fitted curve in the direction sought with a large enough effect; inconclusive means small, poorly fitted or top-dose-only effect, or effect the other way; inactive means no such curve, though single readings can be large or run the other way. The list shows a part of the results.
# Molecular target: Cytochrome P450 1A2 (Homo sapiens) (UniProt P05177)
# Test: Cytochrome panel assay with activity outcomes
# Conditions: recombinant CYP, pro-luciferin dealkylation, luminescence, p450-cyp1a2; series mostly up to 57.1 µM
# On the % scale 0 is the no-effect control and ±100 the full control effect.
# Sequence of Cytochrome P450 1A2 (Homo sapiens) (P05177 whole entry, looked up): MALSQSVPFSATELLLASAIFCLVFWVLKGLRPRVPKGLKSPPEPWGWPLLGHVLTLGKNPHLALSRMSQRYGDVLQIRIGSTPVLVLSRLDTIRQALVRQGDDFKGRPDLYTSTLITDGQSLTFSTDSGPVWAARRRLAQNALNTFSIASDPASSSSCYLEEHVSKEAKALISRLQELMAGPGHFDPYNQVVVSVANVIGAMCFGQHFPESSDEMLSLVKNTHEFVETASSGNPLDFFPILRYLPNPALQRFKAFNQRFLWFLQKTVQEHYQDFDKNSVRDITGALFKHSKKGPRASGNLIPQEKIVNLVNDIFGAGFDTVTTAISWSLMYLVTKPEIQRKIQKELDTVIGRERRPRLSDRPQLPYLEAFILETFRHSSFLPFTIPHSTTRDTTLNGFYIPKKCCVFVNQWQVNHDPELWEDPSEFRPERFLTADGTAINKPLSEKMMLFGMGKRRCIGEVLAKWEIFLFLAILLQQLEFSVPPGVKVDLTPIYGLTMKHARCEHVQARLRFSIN
Structure (SMILES),"activity, negative = inhibition",AC50
c1ccc(C(CCN2CC3CCC(CC3)C2)c2ccccc2)cc1,9.33% [at 11.4 µM] (inactive),
COC(=O)C/C=C\[C@@H](C)[C@@H](/C=N\O[C@@H](C)c1cc(-c2c(C)cc(C)cc2C)no1)NS(=O)(=O)c1ccc(C)cc1,4.06% [at 11.4 µM] (inactive),
O=C(O)C12CC3(C(=O)O)CC(C(=O)O)(CC(C(=O)O)(C1)C3=O)C2=O,-4.32% [at 2.29 µM] (inactive),
O=C(CN1CCN(Cc2ccccc2)CC1)c1ccc(Br)cc1,,inactive
CC/C=C\CC[C@H](O)C1=CCCCC1=O,-2.33% [at 11.4 µM] (inactive),
NC1=NC(=O)/C(=C/c2cccs2)S1,,1.41 µM (active)
COc1cc(NCCC(=O)O)c2ncccc2c1,-18.1% [at 11.4 µM] (inactive),
O=C(Nc1cccc(NC(=O)c2ccc(-c3cccc(Br)c3)o2)c1)c1ccco1,,3.16 µM (active)
C[N@+]1(CCC(=O)c2ccccc2)CC[C@H]2CC[C@H](C2)C1,-19% [at 11.4 µM] (inactive),
CCc1cc2c(nc1CC)CCN(CC/C(C)=N/OC[C@H]1O[C@H](c3ccccc3)C=C[C@@H]1Oc1ccc(OC)cc1)C2,0.11% [at 11.4 µM] (inactive),
CCN1C(=O)[C@@H]2[C@H]3C(=CC[C@@H]2C1=O)C1(OCCCO1)[C@H]1O[C@@H]1[C@H]3O,-2.44% [at 11.4 µM] (inactive),
COc1ccc(Cc2nnc(NC(=O)c3ccc(Cl)c([N+](=O)[O-])c3)s2)cc1,,inactive
N#Cc1ccccc1-c1cncnc1NCc1cccnc1,,0.0631 µM (active)
Cc1ccc(S(=O)(=O)/N=C2/NC(=O)/C(=C/c3cccnc3)S2)cc1,,inactive
C/C(=C/C(=O)NCc1ccccc1)C(=O)O,,inactive
C/C(=N\NC(N)=O)c1ccc(Cl)cc1,,3.16 µM (active)
Cc1ccc(OC[C@H](O)[C@H](C)NC(C)C)c2c1CCC2,,1.58 µM (active) and 398 nM (active)
NCCc1ccn[nH]1,-2.19% [at 25.6 µM] (inactive),
Cc1cccc(CNc2cc(-c3c(C)noc3C)ncn2)c1,,1 µM (active)

Structure (SMILES),"activity, negative = inhibition",AC50
O=C(Nc1ccc2nc(-c3ccc(Br)o3)[nH]c2c1)c1ccco1,,3.55 µM (active)
COc1ccc(/C=C(/NC(C)=O)C(=O)O)cc1,,inactive
C=CCn1c(C)cc(C(=O)CN2C(=O)c3ccccc3C2=O)c1C,,inactive
CCOC(=O)C1CCCN(C(=O)C2CCN(S(=O)(=O)N3CCC4(CC3)OCCO4)CC2)C1 (stereo unspecified),,inactive
COCCNc1ncnc2ccc(-c3cccc(NS(C)(=O)=O)c3)cc12,,0.794 µM (active)
COc1cc(NC(=O)c2ccc(COCC(F)(F)F)cc2)cc(OC)c1OC,,inactive
O=C(NC1CCCCC1)c1sc(=S)n2c1[nH]c(=O)c1ccccc12,,3.16 µM (active)
CC(=O)NNc1nc2ccccc2s1,,11.2 µM (active)
CC(C)Sc1cc(N2CCOCC2)nc(-c2ccc(Cl)cc2)n1,,5.62 µM (active)
CSC1=C(C#N)C(c2ccccc2Cl)C2=C(N1)c1ccccc1C2=O (stereo unspecified),,0.708 µM (active)
c1ccc(CN2c3ccccc3-c3nc4ccccc4n3C2c2ccccn2)cc1 (stereo unspecified),,4.47 µM (active)
COc1ccc2cc(CCC(C)=O)ccc2c1,,0.398 µM (active)
COCCNc1cc(-c2c(C)noc2C)ncn1,,10 µM (active)
CCOc1ccc(N(C(C)C(=O)NC(C)CC)S(C)(=O)=O)cc1 (stereo unspecified),,inactive
CCC(C)NS(=O)(=O)c1ccc(OCC(=O)NCC2CCCO2)cc1 (stereo unspecified),,inactive
O=C(O/N=C\c1ccc(N2CCCCC2)c([N+](=O)[O-])c1)c1c(F)cccc1F,,0.708 µM (active)
COc1ccc(COC(=O)N/N=C2/C[C@@H](O)[C@@H](O)[C@@H]3[C@@H]4C(=O)N([C@@H](C)c5ccccc5)C(=O)[C@H]4CC[C@H]23)cc1,-2.7% [at 11.4 µM] (inactive),
Cc1[nH]n(C(C)(C)C)c(=O)c1Sc1ccccc1,,inactive
Cc1ccccc1CSc1nsc(N)n1,,14.1 µM (active)

Structure (SMILES),"activity, negative = inhibition",AC50
C[N+]1(CCC[N+]2(C)C[C@H]3[C@H](C2)[C@H]2C=C[C@@H]3CC2)CCOCC1 (stereo partly specified),-11% [at 11.4 µM] (inactive),
O=C(O)c1sc2cc(C(F)(F)F)cnc2c1-c1ccccc1,,inactive
C=CCNC(=O)/C(=C\C=C\c1ccccc1)NC(=O)c1ccc(OCCCC)cc1,,inactive
CN1CCN(c2ncc3nc(-c4cccs4)c(=O)n(Cc4cccs4)c3n2)CC1,,15.8 µM (active)
NS(=O)(=O)c1cc2c(cc1Cl)NC(CSCc1ccccc1)=NS2(=O)=O,,inactive
CCC(C)N1C(=O)C2C(C(=O)Nc3cccc(OC)c3)C3C=CC2(O3)C1C(=O)NC1CCCCC1C (stereo unspecified),,inactive
CCc1nnc(NC(=O)c2c(C)nn(-c3ccccc3)c2Cl)s1,,7.08 µM (active)
CCC(CC)C(=O)Nc1ccc(C)c(O)c1,,12.6 µM (active)
CCOC(=O)N1CCC(NC(=O)CSCc2cnn(-c3ccccc3)c2-n2cccc2)CC1,,inactive
N[C@@H](Cc1nn[nH]n1)C(=O)O,-8.69% [at 11.4 µM] (inactive),
Cc1noc2ncnc(Oc3ccc4ccccc4c3)c12,,8.91 µM (active)
CCc1ccccc1NC(=S)NCc1ccc2c(c1)OCO2,,5.62 µM (active)
CN1CCc2c(c3c(n2C)CCN(C)[C@H]3c2ccccc2F)[C@@H]1c1ccccc1F,,inactive
NC(=O)Nn1c(CCC(=O)O)ccc1-c1ccc(F)cc1,,inactive
N[C@@H](CO)C(=O)O,,inactive
O=C(OCc1nc2ccccc2[nH]1)C12CC3CC(CC(C3)C1)C2,,22.4 µM (active)
O=C(c1ccncc1)N1CCC2(CCN(Cc3nccs3)CC2)CC1,,inactive
CC(=O)Nc1ccc(OC[C@@H](O)CNC(C)C)cc1,,inactive
